Screen size: about 360,000 compounds; about 300 (0.083%) were called active. This excerpt belongs to a sample that is enriched for actives. Values without a mark were called inactive. Cut-off read from the data, not from the text of the source: active = activation above about 40%; inconclusive = between about 15% and that limit; inactive = weaker than that.
The compounds below were run against D(2) dopamine receptor (Homo sapiens) (UniProt P14416) (assay: Beta-Arrestin HTS for Positive Allosteric Modulators of the Human D2 Dopamine Receptor: Agonists). Conditions: DiscoveRx PathHunter D2 beta-arrestin, luminescence, 90 min; stronger effect = higher value; 100% = 57 uM dopamine signal.
Chain of D(2) dopamine receptor (Homo sapiens) (P14416 whole entry, looked up): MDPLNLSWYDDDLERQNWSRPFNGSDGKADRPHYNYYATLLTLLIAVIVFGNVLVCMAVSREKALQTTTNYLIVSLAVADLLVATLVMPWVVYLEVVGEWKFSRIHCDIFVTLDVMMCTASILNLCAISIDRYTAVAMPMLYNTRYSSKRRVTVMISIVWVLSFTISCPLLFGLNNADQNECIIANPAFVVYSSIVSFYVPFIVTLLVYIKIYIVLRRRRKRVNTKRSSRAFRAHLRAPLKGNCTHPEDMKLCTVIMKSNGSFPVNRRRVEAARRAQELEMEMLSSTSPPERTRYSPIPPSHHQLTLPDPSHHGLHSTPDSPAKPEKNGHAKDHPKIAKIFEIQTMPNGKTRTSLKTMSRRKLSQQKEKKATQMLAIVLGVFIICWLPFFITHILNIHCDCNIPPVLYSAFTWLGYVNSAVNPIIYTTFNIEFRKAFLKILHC
Text: There is great interest in identifying small molecule ligands for G-protein coupled receptors (GPCRs) as nearly 50% of all FDA-approved drugs target these important receptor proteins. […] Amongst the dopamine receptors (DARs), the D2 is arguably one of the most validated drug targets in neurology and psychiatry. For instance, all receptor-based antiparkinsonian drugs primarily work via stimulating the D2 DAR, whereas all FDA-approved antipsychotic agents are antagonists of this receptor. The D2 DAR is also therapeutically targeted in other disorders such as restless legs syndrome, tardive dyskinesia, Tourette's syndrome, and hyperprolactinemia.
To this end, a miniaturized qHTS screen was developed to be screened against the Molecular Libraries Small Molecule Repository (MLSMR). This assay seeks to identify agonists against the D2 DAR.
NIH Molecular Libraries Probe Production Network [MLPCN]
NIH Chemical Genomics Center [NCGC]
PI Name: David Sibley, National Institutes of Neurological Disorders and Stroke
DiscoveRx D2 cells were thawed from frozen stock and seeded at 2,100 cells/ 3 uL/well media (DiscoveRx Plating Reagent 2) with MultiDrop Combi dispenser (Thermo Scientific, Logan, UT) onto white tissue culture treated 1536-well Aurora plates (Brooks Automation, Chelmsford, MA) and allowed to attach overnight at 37 deg C, 5% CO2. Next, 23 nL/well of compound solutions in DMSO were added with a pintool transfer (Kalypsis, San Diego, CA). As the positive control, 1 uL/well dopamine (EC100, 57 uM final concentration) diluted in buffer (HBSS + 10 mM HEPES + SMB + 0.1% Tween-20) was dispensed to 1 column of each plate. The rest of the plate was dispensed with buffer only, 1 uL/well as well. The cells were stimulated by compounds or dopamine control for 90 minutes at 37 deg C, 5% CO2, after which 1.5 ul/well of DiscoveRx detection reagent was added with BioRAPTR FRD dispenser. The detection reagent was prepared by mixing of Galacton Star Substrate, Emerald II solution and PathHunter buffer (supplied by the assay kit) together at 1:5:19 proportion accordingly just prior to dispensing. The plates were incubated at ambient temperature for 1 hour and then the luminescent signal was read on ViewLux plate reader (PerkinElmer, Waltham, MA).
`CSc1nnc2c(n1)OC(c1cn(C)c3ccccc13)N(C(C)=O)c1ccccc1-2` (centres undefined) gave an activation of -3.75%. In the case of `CCCNC(=O)c1cc(C2CCCCN2C(=O)OC)on1` (centres undefined), the activation was -5.6%. `CNc1cncc(-c2cccc(C(=O)N3CCOCC3)c2)n1` showed an activation of -3.27%. Work on `CCOc1ccc(Nc2nc(Cc3nnc(SCC(=O)c4ccc(C)cc4)o3)cs2)cc1` yielded an activation of 0.605%. `COc1cc([N+](=O)[O-])cc([N+](=O)[O-])c1NC(=O)N1CCOCC1` gave an activation of 5.63%. With `CCOc1cc(CN2CCCC(CO)(Cc3ccc(F)cc3F)C2)ccc1OC` (centres undefined) the activation was -5.13%. Compound `Cc1ccc(C(=O)O/N=C(\N)c2ccccn2)cc1Cl` has an activation of 5.09%. `COc1cccc(OC)c1OCCN1CCN(C(=O)c2ccco2)CC1` was tested, and the activation was 44.2% (active). `Cc1ccc(Cl)cc1NC(=O)C1CCN(S(C)(=O)=O)CC1` showed an activation of -3.51%. `Oc1cc2c(cc1O)CN(C(=S)NCCc1ccc(Cl)cc1)CCC2` gave an activation of -1.87%. Work on `Cc1cccc2nc(CNc3ccc(F)cc3)cn12` yielded an activation of -2.67%. Work on `Cc1ccc(S(=O)(=O)N(CC(=O)Nc2cccc([N+](=O)[O-])c2)Cc2ccc(Cl)cc2)cc1` yielded an activation of -7.47%. Work on `O=C(Nc1ccc(N2CCOCC2)nc1)c1c(F)cccc1F` yielded an activation of -1.59%. `CCOC1=C2CN(S(=O)(=O)c3ccc(C)cc3)[C@H](c3cccs3)C[C@H]2[C@H]2C(=O)N(c3ccccc3)C(=O)[C@H]2C1` showed an activation of -3.55%. `COc1ccc(N(CC(=O)NC2CCCC2)C(=O)CS(=O)CC(=O)Nc2ccc3c(c2)OCO3)cc1` (centres undefined) showed an activation of -1.02%. For `COc1ccc([N+](=O)[O-])cc1NC(=O)c1ccc(N(Cc2ccccc2C)S(C)(=O)=O)cc1`, the activation was 1.42%. `COCCn1c(C)cc(C(=O)COC(=O)/C=C/c2cccc(OC)c2)c1C` gave an activation of -0.488%. Compound `O=C1CCC(C(=O)N2CCCCO2)CN1Cc1cccc(C(F)(F)F)c1` (centres undefined) has an activation of 1.46%. `CCn1cc(CNC(=O)c2cc([N+](=O)[O-])c(C)c([N+](=O)[O-])c2)cn1` gave an activation of 1.34%. Compound `O=C1N(c2ccccc2)C(=Nc2ccccc2)SC12CC2` has an activation of -5.55%. Compound `Cc1cc2c(cc1C)NC1(C[C@H]3CCC(=O)N4CC[C@@H](C1)[C@@H]34)C(=NC(C)(C)CC(C)(C)C)N2` (some centres undefined) has an activation of 1.8%. `Cc1cc(C)nc(N2C(=O)CC(Cc3ccccc3)C2=O)n1` (centres undefined) was tested, and the activation was -1.43%. Work on `CCCc1cc(=O)[nH]c(SCC(=O)c2c(N)n(CC(C)C)c(=O)n(C)c2=O)n1` yielded an activation of -5.56%. In the case of `C/C(=N\Nc1cccc(C(=O)O)c1)c1ccc2c(c1)Nc1ccccc1S2`, the activation was 41.5% (active). `O=C(CN1CCN(C(=O)c2ccco2)CC1)Nc1ccc(Cl)c(C(F)(F)F)c1` showed an activation of -0.549%. `O=C(CSc1nnc2n1CCCN2)c1ccccc1` was tested, and the activation was 1.27%. Compound `COc1ccc(-c2cc(C(=O)N3CCN(Cc4ccc5c(c4)OCO5)CC3)on2)cc1OC` has an activation of -0.403%. Compound `CCOc1ccc(C(=O)NCC(=O)N2CCN(c3ccc(C(F)(F)F)cn3)CC2)cc1` has an activation of 9.96%. `C=CS(=O)c1sc(Cl)c(N2CCOCC2)c1[N+](=O)[O-]` (centres undefined) showed an activation of -11%. `COc1ccc(C(=O)NCC2CCCO2)cc1S(=O)(=O)NCc1ccc(Cl)cc1` (centres undefined) showed an activation of 0.708%. `CCOC(=O)C(CCOc1cccc(CC)c1)C(=O)OCC` gave an activation of -1.01%. `O=C1CCCN1C(=O)COc1ccc([N+](=O)[O-])cc1` was tested, and the activation was -5.83%. In the case of `CCC(C(=O)NC1CCCCC1)N(C(=O)c1snc(C(N)=O)c1N)c1ccc(OC)cc1OC` (centres undefined), the activation was -1.51%. `O=C(NC1CC2CCCC(C1)N2C(=O)N1CCCCC1)C1CCCCC1` (centres undefined) showed an activation of -2.68%. `CCC(C)(C)n1nnnc1CN1CCN(c2nc3ccc(C)cc3cc2C#N)CC1` was tested, and the activation was -5.17%. In the case of `O=C1CCC(C(=O)Nc2ccc(OC(F)F)cc2)N1` (centres undefined), the activation was -0.767%. `Cc1ccc(N=C2NC(=O)c3cccc([N+](=O)[O-])c32)cc1` showed an activation of 1.24%. `CNC[C@@H]1Oc2c(NS(C)(=O)=O)cccc2C(=O)N([C@@H](C)CO)C[C@H]1C` gave an activation of -2.2%. For `CCC(C)NC(=O)Cn1nc(C(F)(F)F)c2c1CCC2` (centres undefined), the activation was 1.68%. `CCCC(=O)N1CCC1(C)C(=O)NS(=O)(=O)c1ccc(Cl)cc1` (centres undefined) gave an activation of -2.87%. Compound `COP1(=O)C[C@@H](O)[C@@H](O)[C@@H](COCc2ccccc2)O1` (some centres undefined) has an activation of 0.955%. `O=C(CN(C(=O)CNC(=O)c1cccs1)c1cccc(F)c1)NC1CCCCC1` gave an activation of -1.63%. For `COc1cc(C(=S)N2CCOCC2)cc(OC)c1OC(=O)c1ccc([N+](=O)[O-])cc1[N+](=O)[O-]`, the activation was 48% (active). With `CC(=O)N1C[C@@H](CO)[C@@H](N(C)C(=O)c2ccco2)C[C@H]1c1ccccc1` the activation was -6.66%.
